Pf Dd2 inh – Plasmodium falciparum Dd2 growth inhibition | P. falciparum Dd2 growth, SYBR Green, 72 h | Potency, µM (series often up to 28.9 µM), for inactives: at the highest dose activity, negative = inhibition, usual class: inhibitors | actives 4.3% (n = 120,000); active = well fitted inhibition curve with a large enough effect;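 also: plate controls were DMSO vehicle for no effect and reference drug for full effect; nearly all actives have a fitted effect of over 65% in size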
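Readout: SYBR Green fluorescence, 485 nm excitation, 535 nm emission, after ~16 h lysis at 37C. Before that, Dd2-infected red cells (2.5% hematocrit) grew 72 h with compound, 29 uM top final concentration.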
* hit, by the source's call; i = inactive; [ ] = another dose, or the depositor's remark. This excerpt belongs to a sample that is enriched for hits. Potency is read from the fitted curve at half-maximal effect.

SMILES	Pf Dd2 inh
CCCC1(CO)CCCN(Cc2nc(C)no2)C1 (stereo not drawn)	-10%
Cn1cc(C(=O)N2CCCC(Cc3noc(-c4cccnc4)n3)C2)cn1 (stereo not drawn)	-8%
CCCCc1c(C)nc2c(-c3ccc(Cl)cc3)c(C)[nH]n2c1=O	-19%
CCC1Oc2ccc(NC(=O)Cc3ccc(F)cc3)cc2CN(Cc2ccc(Cl)cc2)C1=O (stereo not drawn)	-9%
CCOC(=O)C1=C(C)N=C2SC=C(CC(=O)NC3CC3)N2C1c1cccc([N+](=O)[O-])c1 (stereo not drawn)	0%
COCCC(=O)N1CCC2(CC1)CC(N(Cc1ccccc1)C1CC1)CCO2 (stereo not drawn)	i
Cc1ccc2c(CC(=O)N3CCOc4ccc(CN5CCOCC5)cc4C3)cc(=O)oc2c1	i
CC(C)NC(=O)c1nc(-c2cc(Cl)cc(Cl)c2)c2ccccn12	-14%
N#Cc1cccc(-c2ccc(=O)n3c2[C@@H]2C[C@@H](CN(C(=O)NC4CCCCC4)C2)C3)c1	15%[44.1 µM]
Cc1csc(S(=O)(=O)N2CCOC(CCc3ccccc3)C2)c1 (stereo not drawn)	-22%
CC(C)C(=O)Nc1ccc2nc(SCC(=O)N3CCOCC3)sc2c1	5%
CCc1cn(C[C@@H](C(=O)O)N(CC)CC)c(=O)[nH]c1=O	0%[44.1 µM]
COc1cc2c(cc1OC)C(CNC(=O)c1ccccc1)N(C(=O)Nc1ccccc1F)CC2 (stereo not drawn)	i
COc1ccccc1NC(=O)N1CCC(N2CC3CC(C2)[C@H]2CCCC(=O)N2C3)CC1 (stereo partly drawn)	-13%
COCCN1Cc2ccc(NCc3ccccc3)nc2C(C)(C(=O)NCc2ccccc2)C1 (stereo not drawn)	-26%
Cc1noc2c(NCCCn3ccnc3)cc(-c3ccc(Cl)cc3)nc12	4.5µM*
COc1ccc(CNC(=O)C2CCN(Cc3nc(-c4ccc(OC)c(OC)c4)oc3C)CC2)cc1	-26%
CCCCNC(=O)c1c(C)oc2ncn(CC(C)C)c(=O)c12	i
Cc1ccc(C)c(CN2C(=O)c3ccccc3S(=O)c3ccc(C(=O)NCCc4ccc(Cl)cc4)cc32)c1 (stereo not drawn)	5µM*
O=C(Cc1ccc(F)cc1)NCc1nnc2cc(-c3nc(C4CC4)no3)ccn12	4.5µM*
Cc1ccc(C2=NC3(CCN(C(=O)c4ccoc4)CC3)ON2)cc1	-8%
CN1c2cc(C(=O)N3CCN(c4ccccc4Cl)CC3)ccc2C(=O)N2CCCCC21 (stereo not drawn)	6.3µM*
COc1ccc(-c2ccc3c(N)c(C(=O)Nc4cc(F)ccc4C)sc3n2)cc1	22%
COc1cc(NC(=O)N2CCc3c(sc4c3CCCC4)C2c2ccccc2)cc(OC)c1OC (stereo not drawn)	16%
Cn1nc(C(=O)NC2CCc3nn(CC4CC4)c(=O)n3CC2)c2ccccc21 (stereo not drawn)	-3%
SMILES	Pf Dd2 inh
COCc1nncn1C1CCN(C(=O)c2ccc(C)s2)CC1	-2%
Cc1cccc(NC(=O)CSc2nc3ccccc3c3nc(CCn4cncc4C)nn23)c1	10µM*
COc1ccc(Cn2nc(C3CC3)nc2-c2c(F)cccc2Cl)cc1	-21%
COc1ccc(OCC(=O)Nc2cc(-c3cccc(Cl)c3)nn2-c2ccccc2)cc1	i
CCC(C(=O)NC1CCN(c2cn[nH]c(=O)c2)CC1)c1ccccc1 (stereo not drawn)	5%
O=C(Nc1ccc([C@H]2OCC(=O)N(C3CCOCC3)[C@@H]2CO)cc1)C1CCOCC1	21%[44.1 µM]
Cc1ccc(-c2ncc3c(n2)OCCN(Cc2ccc(F)cc2F)C3=O)cc1	i
COCCC1(NC(=O)C2CCOCC2)CCN(C(=O)CCc2ccc(OC)cc2)CC1	-7%
Cc1ccc(-n2ncc(C(=O)NCc3cccs3)c2C2CCN(C(=O)OC(C)(C)C)CC2)c(C)c1	11µM*
COc1ccc(C(=O)Nc2ccc3c(N4CCCCC4)ncnc3c2)cc1	-22%
O=C(O)C1=NOC2CN(Cc3ccc(F)cc3)CC12 (stereo not drawn)	18%[44.1 µM]
CC(=O)NCCCC(=O)N1CCOC2(CCN(C(=O)C3CCN(C)CC3)CC2)C1	7%
CCCS(=O)(=O)N1CCCN(S(=O)(=O)c2ccccc2)CCC(=O)NCC1	9%
CCCNC1(Cc2cc(C(=O)N3CCCCC3)on2)COC1	-1%[44.1 µM]
CN1CC(=O)N(C2CCCNCC2)Cc2c(NCCN3CCOCC3)ncnc21 (stereo not drawn)	i
Cc1ccc(OCCSc2nnc(-c3cccs3)o2)cc1Cl	80%
Cc1nc(N2CCCC2)c2c(C(=O)N3CCN(c4ccc(F)cc4)CC3)c(C)oc2n1	-9%
CCCc1ccc2oc(C(=O)NCCc3nncn3CC)c(C)c2c1	-21%
O=C(CCc1ccccc1)NCCC1CCN(C(=O)Nc2ccccc2)CC1	i
CC(C)(C)OC(=O)N1CCC(c2c(C(=O)N3CCN(c4ccccc4F)CC3)cnn2C(C)(C)C)CC1	10µM*
COc1ccc(CN2C(=O)CO[C@H]3CN(CC4CC4)C[C@H]32)cc1	i
CCCNC(=O)CN1C(=O)c2c(c3ccccc3n2C)C1c1ccc(OC)cc1 (stereo not drawn)	9%
CCNC(=O)c1c(NC(=O)COc2ccc(F)cc2)sc2c1CCCC2	-2%
CCN1C(=O)CCN(S(=O)(=O)c2cccc3cccnc23)CC12CCOCC2	-22%
COC1CCCOC12CCN(C(=O)CCCn1cncn1)CC2 (stereo not drawn)	-4%
SMILES	Pf Dd2 inh
O=C(CSc1nc2c(oc3ccccc32)c(=O)n1-c1ccccc1F)Nc1ccccc1	-12%
Cc1cnc(-c2cccnc2)n1C1CCCN(C(=O)c2cccn2C)C1 (stereo not drawn)	-7%
O=C(C1CC1)N1CCC(Cc2nc(C3CC3)n[nH]2)CC1	14%
CC(C)c1noc(CC2CCN(C(=O)c3ccc(C(C)(C)C)cc3)CC2)n1	7.9µM*
Cc1ccc(-c2nnc(Nc3cccc(Cl)c3)c3ccccc23)cc1S(=O)(=O)NCC1CCCO1 (stereo not drawn)	10µM*
O=C(C1CCCC1)N1CC2(CCN(CC3CC3)C2)Cc2ccccc21 (stereo not drawn)	8.9µM*
Cc1ccc(-c2ncc(C(=O)NCC3CCCCC3)c(-c3ccncc3)n2)cc1	i
COc1ccc(C)cc1NC(=O)CN1C(=O)NC2(CCCCC2)C1=O	-17%
COCCC1(NS(C)(=O)=O)CCN(C(=O)c2ccc(C)nc2)CC1	0%
Cc1cccc(NC(=O)c2c(Br)sc3c2CCCC3)c1	i
O=C1N[C@H](CCC(=O)N2CCN(Cc3ccccc3)CC2)C(=O)Nc2ccccc21	-8%
c1cc2nc(C3CCCCN3)[nH]c2cn1 (stereo not drawn)	-15%[44.1 µM]
Cn1nnnc1SCCCNCc1cc(Cl)ccc1OCc1ccccc1	7.9µM*
Oc1ccccc1Nc1nc(-c2ccccc2)c2cc(Cl)ccc2n1	5µM*
CCOc1ccccc1CN1CCC2(CCN(Cc3ccsc3)CC2)Oc2ccccc21	10µM*
COc1cccc(NC(=O)Cn2cc(C(=O)c3ccc(F)cc3)c(=O)c3cc(OC)ccc32)c1	-8%
C=Cc1cccc(CN2CCCC3(CCNC3)C2)c1 (stereo not drawn)	10µM*
COc1cc2ncnc(N3CC4CCC(C3)N4CC(F)(F)F)c2cc1OC	-24%
